KCNQ2 enhance = potentiators of rat KCNQ2 potassium channel | O88943 | CHO-K1 KCNQ2, FluxOR thallium flux fluorescence; active compounds read high | B-score at 10 µM | 310,000 tested, 0.54% active;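 active = fluorescence ratio B-score at least 3 SD of library B-scores, with initial fluorescence B-score within 3 of them, cut at about 5.3 in these data; same plate scores as AID 2156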;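 also: B-score of peak minus minimum over baseline fluorescence ratio after K+ and Tl+ stimulus; positive B-score means potentiation of KCNQ2 with more thallium influx and brighter signal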
Target sequence (O88943 whole entry, looked up): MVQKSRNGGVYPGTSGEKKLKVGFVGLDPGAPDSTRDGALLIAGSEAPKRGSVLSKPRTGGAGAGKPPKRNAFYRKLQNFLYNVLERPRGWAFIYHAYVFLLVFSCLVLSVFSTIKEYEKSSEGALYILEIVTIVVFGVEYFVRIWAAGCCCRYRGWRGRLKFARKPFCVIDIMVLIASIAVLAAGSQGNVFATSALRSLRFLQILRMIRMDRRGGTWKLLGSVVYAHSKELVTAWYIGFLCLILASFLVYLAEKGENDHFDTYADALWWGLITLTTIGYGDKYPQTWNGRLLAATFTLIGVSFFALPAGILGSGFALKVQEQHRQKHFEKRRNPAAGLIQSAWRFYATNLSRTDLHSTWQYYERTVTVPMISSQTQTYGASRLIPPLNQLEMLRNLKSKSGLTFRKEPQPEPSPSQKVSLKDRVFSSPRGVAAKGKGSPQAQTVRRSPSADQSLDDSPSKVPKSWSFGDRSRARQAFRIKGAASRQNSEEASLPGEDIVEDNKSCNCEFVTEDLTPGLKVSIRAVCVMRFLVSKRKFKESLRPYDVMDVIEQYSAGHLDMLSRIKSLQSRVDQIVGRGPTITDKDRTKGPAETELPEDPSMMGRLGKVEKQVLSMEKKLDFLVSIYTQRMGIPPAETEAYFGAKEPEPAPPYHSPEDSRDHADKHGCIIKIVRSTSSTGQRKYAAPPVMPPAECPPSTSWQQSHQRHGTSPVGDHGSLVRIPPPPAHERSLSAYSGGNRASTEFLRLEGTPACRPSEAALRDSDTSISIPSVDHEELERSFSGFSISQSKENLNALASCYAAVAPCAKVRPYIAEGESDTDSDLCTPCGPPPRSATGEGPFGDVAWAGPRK
KCNQ2 block = KCNQ2 (rat) channel inhibition; O88943; CHO-K1 KCNQ2, FluxOR thallium flux, 20 min; active compounds read low; B-score at 10 µM; 310,000 tested, 1.1% active;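 active = fluorescence ratio B-score at most minus 3 library SDs, with starting brightness B-score within 2 library SDs, cut at about -5.5 in these data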
A number is an active result. Sampled rows, rich in hits. Any-hit rate of the full collection: about 1.6%.

What do the screens show for `CCCCN1C(=O)C2Cc3c([nH]c4ccccc34)CN2C1=S` (stereo not drawn)?
KCNQ2 enhance: inactive; KCNQ2 block: -5.6

What do the screens show for `Cc1cc(S(=O)(=O)N2CCOCC2)ccc1OCC(=O)Nc1ccc(F)cc1`?
KCNQ2 enhance: inactive; KCNQ2 block: inactive

What do the screens show for `CC1(C)CC(=O)C(C(O)c2ccccc2)C(C)(C)N1` (stereo not drawn)?
KCNQ2 enhance: inactive; KCNQ2 block: inactive

Results for Cc1cc(=O)oc2cc(O)c(N=Nc3ccccc3)cc12 ?
KCNQ2 block: inactive

Results for O=C(Nc1ccccc1)N1CCc2c([nH]c3ccccc23)C1C(F)(F)F (stereo not drawn) ?
KCNQ2 block: inactive

What do the screens show for `O=C(N/N=C/c1ccccn1)c1sc2ccccc2c1Cl`?
KCNQ2 enhance: 13.6; KCNQ2 block: inactive

What do the screens show for `CC(C)(C)C(=O)OCc1nc(-c2ccc(C(F)(F)F)cc2)cs1`?
KCNQ2 enhance: inactive; KCNQ2 block: -5.6

Results for CC(C)OCCCNC(=O)NC(=O)c1ccc(Cl)cc1 ?
KCNQ2 block: inactive

What do the screens show for `CN(Cc1ccccc1)c1nc2c(c(=O)n(C)c(=O)n2C)n1CCCc1ccccc1`?
KCNQ2 enhance: inactive; KCNQ2 block: -7.89

Results for CCCCC(=O)Nc1ccc(NCc2ccc(C)s2)cc1 ?
KCNQ2 enhance: 30; KCNQ2 block: inactive

How did Cc1cc(C)c(NC(=O)C2CCCCN2C)c(C)c1 (stereo not drawn) do in these assays?
KCNQ2 block: inactive

What do the screens show for `O=C(Nc1cccc(C(F)(F)F)c1)c1cccnc1`?
KCNQ2 enhance: inactive; KCNQ2 block: inactive

Results for Cc1noc(/C=C/c2ccco2)c1S(=O)(=O)N1CCC(C(=O)N2c3ccccc3CC2C)CC1 (stereo not drawn) ?
KCNQ2 block: inactive

How did COc1ccc(CCN2CC(C(=O)N(C)CCOc3ccccc3)CCC2=O)cc1 (stereo not drawn) do in these assays?
KCNQ2 block: inactive

How did CC(C)(C)c1cc(C2=CSC3=NCCN23)cc(C(C)(C)C)c1O do in these assays?
KCNQ2 block: inactive

Results for c1ccc(Nc2nc(-c3ccccn3)cs2)cc1 ?
KCNQ2 enhance: inactive; KCNQ2 block: inactive

Results for CCOC(=O)C1=C(C)Nc2nc3ccccc3n2C1c1ccc(O)cc1 (stereo not drawn) ?
KCNQ2 enhance: inactive; KCNQ2 block: inactive

How did CCn1c(CN2CCN(c3ccc(Cl)cc3)CC2)nc2ccccc21 do in these assays?
KCNQ2 enhance: inactive; KCNQ2 block: -5.6

What do the screens show for `O=C(COc1ccccc1)Nc1cc(C(F)(F)F)ccc1N1CCCC1`?
KCNQ2 block: inactive

What do the screens show for `Cc1ccc(OCC(=O)N/N=C2\CCOc3c(C)cccc32)cc1`?
KCNQ2 enhance: inactive; KCNQ2 block: -6.75

Results for Cc1nn2c([nH]c(=O)c3ccccc32)c1C=O ?
KCNQ2 block: inactive

What do the screens show for `Cc1c(C=N)c(O)n(C)c(=O)c1C#N`?
KCNQ2 block: inactive

What do the screens show for `CCN(CC)CCN(C(=O)c1ccc(CN2CCCCC2)o1)C(C(=O)NC1CCCCC1)c1ccc(F)cc1` (stereo not drawn)?
KCNQ2 enhance: inactive; KCNQ2 block: inactive

How did C[C@@H]1CC=C[C@H]2[C@H]1C(=O)N(Cc1ccccc1)[C@H]2c1ccc(-c2ccoc2)cc1F do in these assays?
KCNQ2 enhance: inactive; KCNQ2 block: -6.9

Results for CN(Cc1ccccc1)C(=O)CCn1c(=O)c2cccn2c2cccnc21 ?
KCNQ2 block: inactive

Results for O=C(COc1ccc(-n2ccnc2)cc1)Nc1cccc(Cl)c1 ?
KCNQ2 enhance: inactive; KCNQ2 block: inactive

What do the screens show for `O=C(CN1C(=O)COc2ccc(S(=O)(=O)N3CCCC3)cc21)NC1CCCCCCC1`?
KCNQ2 enhance: 11; KCNQ2 block: inactive

How did Cc1nnc(SCC(=O)Nc2ccc(O)cc2)c2ccccc12 do in these assays?
KCNQ2 enhance: inactive; KCNQ2 block: -5.6

Results for O=C(Cn1cnc2ccccc2c1=O)Nc1nnc(SCc2ccc(Cl)cc2)s1 ?
KCNQ2 enhance: inactive; KCNQ2 block: inactive

Results for CC1(C)CN=C(N(Cc2ccccc2)C(=O)Nc2ccccc2)S1 ?
KCNQ2 enhance: inactive; KCNQ2 block: -6.4

What do the screens show for `C=CCSc1nc(NC)c2sccc2n1`?
KCNQ2 block: inactive

How did COC(=O)c1ccc(C(=O)OC)c(N)c1 do in these assays?
KCNQ2 enhance: inactive; KCNQ2 block: -5.7

What do the screens show for `COc1ccc(-n2c(COc3ccccc3)nnc2SCc2ccc(C#N)cc2)cc1`?
KCNQ2 enhance: inactive; KCNQ2 block: inactive

Results for NC(=O)c1ccsc1NC(=O)COC(=O)c1cc(Cl)ccc1O ?
KCNQ2 enhance: inactive; KCNQ2 block: inactive

Results for COc1ccccc1NC(=O)C1=C(C)Nc2ncnn2C1c1ccccc1C (stereo not drawn) ?
KCNQ2 enhance: inactive; KCNQ2 block: inactive

What do the screens show for `CN(C)CCNC(=O)c1ccc(COc2ccc(Cl)cc2Cl)cc1`?
KCNQ2 enhance: inactive; KCNQ2 block: -7.6

Source: PubChem
